The results in this text go back to PubChem BioAssay (EPA / NIEHS).

Records with an inconclusive call do not appear. The source made the active and inactive calls. Rule for the calls: active = hit-call score of the fitted dose curve at least 0.9, where 1 is the maximum; inconclusive = response in the unintended direction; inactive = score below 0.9.

Sequence of Glucocorticoid receptor (Homo sapiens) (P04150 whole entry, looked up): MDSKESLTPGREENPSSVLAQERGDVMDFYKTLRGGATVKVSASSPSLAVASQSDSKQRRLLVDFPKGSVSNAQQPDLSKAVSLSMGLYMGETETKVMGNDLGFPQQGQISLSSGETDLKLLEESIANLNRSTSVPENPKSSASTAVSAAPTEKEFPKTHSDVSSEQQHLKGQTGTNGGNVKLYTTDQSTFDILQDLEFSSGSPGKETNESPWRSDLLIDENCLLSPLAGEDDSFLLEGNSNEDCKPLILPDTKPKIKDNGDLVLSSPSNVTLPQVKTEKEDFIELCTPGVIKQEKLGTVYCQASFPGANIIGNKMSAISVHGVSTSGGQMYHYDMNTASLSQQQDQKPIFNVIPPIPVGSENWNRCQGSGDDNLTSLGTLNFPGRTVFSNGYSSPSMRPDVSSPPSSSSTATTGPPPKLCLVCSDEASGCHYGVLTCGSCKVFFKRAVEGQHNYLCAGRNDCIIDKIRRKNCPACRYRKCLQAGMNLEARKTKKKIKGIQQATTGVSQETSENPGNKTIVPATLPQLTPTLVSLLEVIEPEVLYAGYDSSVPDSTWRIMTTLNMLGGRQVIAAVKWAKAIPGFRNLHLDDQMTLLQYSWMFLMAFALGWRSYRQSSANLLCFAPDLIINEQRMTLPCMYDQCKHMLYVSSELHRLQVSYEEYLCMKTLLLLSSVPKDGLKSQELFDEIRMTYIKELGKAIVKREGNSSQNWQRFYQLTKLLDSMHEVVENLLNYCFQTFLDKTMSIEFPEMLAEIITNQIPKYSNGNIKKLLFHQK

The experiment has as its target Glucocorticoid receptor (Homo sapiens) (UniProt P04150). Put plainly: ATG_GR_TRANS: Attagene TRANS-FACTORIAL HepG2 Assay for human Glucocorticoid Receptor (GR) (AID 2282978).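 Note: activators score as hits since higher reporter transcript over DMSO is fitted.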 Conditions: HepG2 Attagene TRANS GR reporter, mRNA transcription. The method, then:
ATG_TRANS is a cell-based, multiplexed-readout assay that uses HepG2, a human liver cell line, with measurements taken at 24 hours after chemical dosing in a 24-well plate.ATG_GR_TRANS is one of 30 assay component(s) measured or calculated from the ATG_TRANS assay. It is designed to make measurements of mRNA induction, a form of inducible reporter, as detected with fluorescence intensity signals by Reverse transcription polymerase chain reaction (RT-PCR) and Capillary electrophoresis technology.Data from the assay component ATG_GR_TRANS was analyzed into 1 assay endpoint. This assay endpoint, ATG_GR_TRANS, was analyzed in the positive analysis fitting direction relative to DMSO as the negative control and baseline of activity. Using a type of inducible reporter, measures of mRNA for gain-of-signal activity can be used to understand the reporter gene at the transcription factor-level as they relate to the gene NR3C1. Furthermore, this assay endpoint can be referred to as a primary readout, because this assay has produced multiple assay endpoints where this one serves a reporter gene function. To generalize the intended target to other relatable targets, this assay endpoint is annotated to the nuclear receptor intended target family, where the subfamily is steroidal.
Human liver HepG2 cells are transiently transfected with multiple reporter transcription units (MRTUs) in 6-well plates using FuGene 6 reagent (Roche; 3 ml FuGene/1 mg DNA). The MRTU constructs are regulated by a cis-regulating element (promoter). […] A major difference between the CIS and TRANS system is that in CIS activities of endogenous TFs are measured, whereas the TRANS assay evaluates changes in activities of exogenous, chimeric NR-Gal4 proteins. […] At the end of 24 hour incubation, total RNA was isolated using TriZol reagent (Invitrogen). The isolated RNA is then reverse-transcribed using oligo(dT) primer and Mo-MLV reverse transcriptase (Invitrogen) with DNAse I (Ambion) treatment for 30 min. The one-tenth of the produced cDNA was amplified by PCR using Taq DNA polymerase (Invitrogen) and two reporter sequence-specific primers. The PCR products were fluorescently labeled by primer extension with 6-arboxyfluorescein (6-FAM) 5'-labeled reporter sequence-specific primer (2 min at 95 C, 20 s at 68 C and 10 min at 72 C) and these products were digested with 5U of HpaI (New England Biolabs) for 2h at 37 C. The fragments were purified using Qiaquick PCR columns (Qiagen), analyzed on an ABI 3130xL genetic analyzer (Applied Biosystems) with peak positions identified by using a set of X-rhodamine (ROX)-labeled MapMarker1000 molecular weight standards (BioVentures). The raw capillary electrophoresis data was processed using Attagraph software (Attagene).
In the case of `CCOC(=O)C1OC1(C)c1ccccc1` (stereo not given), the compound was classed as inactive.
Still for that read-out and setting: the result for `CC(O)CN(CC(C)O)CC(C)O` (stereo not given) reads “inactive”; that for `CN(C)N`, “inactive”; that for `C=C(Cl)CCl`, “inactive”.
Regarding `COC(=O)c1ccccc1S(=O)(=O)NC(=O)Nc1nc(C)cc(C)n1`, the outcome was inactive.
The same measure, in the same setting: the result for `BrCBr` reads “inactive”.
As to `O=[N+]([O-])c1cc(C(F)(F)F)c(Cl)c([N+](=O)[O-])c1Cl`, the AC50 (commonly the concentration giving half of the maximal activity seen) is 33.4 µM (active).
For `CC(C)CCCCCCCOC(=O)c1ccccc1C(=O)OCCCCCCCC(C)C`, the compound was classed as inactive.
As to `Nc1ccccc1C(=O)Oc1ccc2ccccc2c1`, the result was inactive.
`C=CCc1ccc(OC(=O)Cc2ccccc2)c(OC)c1`: the call was inactive.
As for `CC(C)(C)C(O)C(Oc1ccc(-c2ccccc2)cc1)n1cncn1` (stereo not given), the compound was classed as inactive.
On the same count and under the same terms, the result for `CNC(=O)Oc1cc(C)c(SC)c(C)c1` reads “inactive”; that for `COc1ncc(F)c2nc(S(=O)(=O)Nc3c(F)cccc3F)nn12`, “inactive”.
On the same count and under the same terms, as for `Nc1ccccc1C(=O)OCCc1ccccc1`, the entry is “inactive”; as for `O=P1(NCCCl)OCCCN1CCCl` (stereo not given), “inactive”.
Same read-out and setting: as for `Cc1ccc(OP(=O)(Oc2ccc(C)cc2)Oc2ccc(C)cc2)cc1` (tested in a mixture with another compound), the entry is “inactive”; as for `CC(C)c1ccc(O)cc1`, “inactive”.
Turning to `CCCCCCCCCCCC#N`, the compound was classed as inactive.
The same measure, in the same setting: as for `Oc1ccc(C2(c3ccc(O)cc3)c3ccccc3-c3ccccc32)cc1`, the entry is “inactive”; as for `c1ccc(P(c2ccccc2)c2ccccc2)cc1`, “inactive”.
Take `CCCC=NO`: the call was inactive.
With `Cl/C=C\CCl`, the compound was classed as inactive.
The same measure, in the same setting: the result for `CCC(C)c1cc([N+](=O)[O-])cc([N+](=O)[O-])c1OC(=O)C=C(C)C` (stereo not given) reads “inactive”.
On the same count and under the same terms, as for `CC1(C)[C@H](C(=O)O[C@H](C#N)c2cccc(Oc3ccccc3)c2)[C@@H]1C=C(Br)Br`, the entry is “inactive”; as for `CC(C)CCCCCCCOP(=O)(Oc1ccccc1)Oc1ccccc1`, “inactive”.
The same measure, in the same setting: the result for `CN(C)CCC#N` reads “inactive”.
On to `O=C(O)C(Br)Br`, for which the outcome was inactive.
On the same count and under the same terms, the result for `C=C(Cl)Cl` reads “inactive”.
Same read-out and setting: the result for `CCC(=O)c1ccc(Cl)cc1` reads “inactive”.
On the same count and under the same terms, the result for `c1ccc2c(c1)CCCC2` reads “inactive”; that for `O=C(CCl)c1ccccc1`, “inactive”; that for `CCOC(=O)COc1ccc(Cl)cc1Cl`, “inactive”.
Take `N#CCCCCC#N`: the call was inactive.
Same read-out and setting: the result for `CNC(=N[N+](=O)[O-])NCC1CCOC1` (stereo not given) reads “inactive”; that for `N#CCCCl`, “inactive”; that for `[CH3][Sn]([Cl])([Cl])[Cl]`, “inactive”.
In the case of `CC(C)COP(=O)(OCC(C)C)OCC(C)C`, the call was inactive.
Same read-out and setting: the result for `C=CCN(CC=C)C(=O)C(Cl)Cl` reads “inactive”; that for `Clc1ccc(-c2ccccc2)cc1`, “inactive”.
The same measure, in the same setting: the result for `O=[N+]([O-])c1ccc(Cl)cc1` reads “inactive”.
